Drawing on PubChem BioAssay, this text covers inhibition for 26 compounds.

The term inhibition denotes the drop in the measured response relative to a control, in per cent.

Several values for one entry are separate records, joined by “and”; a condition that tells them apart may be missing. Equal entries are not always repeated. Activity calls are given as the source filed them.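 The calls were made as follows: active = inhibition at or above 50% relative to wild type and mutant plate controls; inactive = inhibition below 50%.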

The nature of the assay: loss of swimming-algae plug formation – whole organism, Chlamydomonas reinhardtii, WT vs cilia-less mutant, absorbance, 96-well, primary screen (AID 463189).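 Also: 0% = wild type cc124 cells in DMSO and 100% = ciliumless bld1 mutant cells.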 The note with it: Chlamydomonas reinhardtii gravitaxis, OD600 absorbance, 2 days; at 10 µM; stronger effect = higher value.
`CCSC(N)=Nc1ccc(C(F)(F)F)cc1`: the inhibition was 3.43% (inactive).
The value for `COC(=O)Nc1nc2ccc(C(=O)c3cccs3)cc2[nH]1` was 11.2% (inactive).
As to `COc1cc2c(cc1OC)-c1cc(=Nc3c(C)cc(C)cc3C)n(C)c(=O)n1CC2`, the inhibition is 10.5% (inactive).
For `COC(=O)[C@@H](N)Cc1ccc(O)c(O)c1`, the inhibition was -3.44% (inactive).
`CC(N)(Cc1ccc(O)c(O)c1)C(=O)O` (stereo unspecified): the inhibition was 6.85% (inactive).
Take `N.N.O=C(O)C1(C(=O)O)CCC1.[Pt+2]`: the inhibition was 3.35% (inactive).
Regarding `NC(=NCc1ccc(Cl)c(Cl)c1)NC(=O)c1nc(Cl)c(N)nc1N`, the inhibition was 7.67% (inactive).
The value for `NS(=O)(=O)c1cccc2c1c([N+](=O)[O-])cc1nc(O)c(O)nc12` was 0.793% (inactive); that for `O=c1ccc2ccc(O)c(O)c2o1` was -4.31% (inactive).
Take `CCCCS(=N)(=O)CCC(N)C(=O)O` (stereo unspecified): the inhibition is -0.023% (inactive).
On to `O=C1NCC2(CCN(CCc3ccccc3)CC2)O1`, for which the inhibition is -9.32% (inactive).
Turning to `[N-]=[N+]=Nc1ccc(C(=O)CSC[C@H](NC(=O)CC[C@H](N)C(=O)O)C(=O)NCC(=O)O)cc1`, the inhibition was -0.598% (inactive).
Take `O=C(O)C1CCCN(CCC=C(c2ccccc2)c2ccccc2)C1` (stereo unspecified): the inhibition is 11.4% (inactive).
Consider `CNC(=O)c1cc2c(cn1)[nH]c1ccccc12`, for which the inhibition is 4.1% (inactive).
In the case of `CC(C)NCC(O)c1ccc(O)c(O)c1` (stereo unspecified), the inhibition is -5.24% (inactive) and 12.5% (inactive).
The value for `CNC(=O)[C@H]1O[C@@H](n2cnc3c(NCc4ccc(N)cc4)ncnc32)C(O)[C@H]1O` (stereo partly specified) was -1.61% (inactive); that for `O=C1CC2(CCCC2)CC(=O)N1CCCCN1CCN(c2ncccn2)CC1` was 3.65% (inactive); that for `O=c1[nH]c(=O)c2nc3ccccc3nc2[nH]1` was -4.43% (inactive).
The same measure for `Clc1ccccc1C(c1ccccc1)(c1ccccc1)n1ccnc1`: 96% (active); for `O=C(O)c1cc(=O)c2ccc(Cl)cc2[nH]1`: 4.9% (inactive).
With `CCCCC#Cc1nc(N)c2ncn([C@@H]3O[C@H](C(=O)NCC)[C@@H](O)[C@H]3O)c2n1`, the inhibition was -3.94% (inactive).
As for `COc1cc(C(O)C(=O)O)ccc1O` (stereo unspecified), the inhibition was 2.56% (inactive).
The value for `NCCc1ccc(O)c(O)c1` was -0.97% (inactive).
Turning to `CCNC(=O)[C@H]1O[C@@H](n2cnc3c(N)nc(NCCc4ccc(CCC(=O)O)cc4)nc32)C(O)[C@H]1O` (stereo partly specified), the inhibition was 3.28% (inactive).
For `CC(C)NC[C@H](O)COc1ccc(CC(N)=O)cc1`, the inhibition was -3.21% (inactive).
Turning to `O=C(/C=C/c1ccc(O)c(O)c1)OCCc1ccccc1`, the inhibition was 1.6% (inactive).
